Experimental data reported in paper PMC5540273 (PLoS ONE, 2017).

Columns and labels:
Conditions in all cases: concentration: 1 μM, replicates: in singlicate; n = 1
BLK = test system: BLK
BMPR1A = test system: BMPR1A
BMPR1B = test system: BMPR1B
BMPR2 = test system: BMPR2
BMX = test system: BMX
BRAF = test system: BRAF
BRK = test system: T1, BRK
T1 construct: gene PTK6

BRSK1 = test system: BRSK1
BRSK2 = test system: BRSK2
BTK = test system: BTK
BUB1 = test system: BUB1
CAMK1B = test system: CAMK1B
CAMK1D = test system: CAMK1D
CAMK1G = test system: CAMK1G
CAMK1 = test system: CAMK1
CAMK2A = test system: CAMK2A
CAMK2B = test system: CAMK2B
CAMK2D = test system: CAMK2D
CAMK2G = test system: CAMK2G
CAMK4 = test system: CAMK4
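Further: KINOMEscan kinase panel screen.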

Structure (SMILES) | %Inh (BLK) [%] | %Inh (BMPR1A) [%] | %Inh (BMPR1B) [%] | %Inh (BMPR2) [%] | %Inh (BMX) [%] | %Inh (BRAF) [%] | %Inh (BRK) [%] | %Inh (BRSK1) [%] | %Inh (BRSK2) [%] | %Inh (BTK) [%] | %Inh (BUB1) [%] | %Inh (CAMK1B) [%] | %Inh (CAMK1D) [%] | %Inh (CAMK1G) [%] | %Inh (CAMK1) [%] | %Inh (CAMK2A) [%] | %Inh (CAMK2B) [%] | %Inh (CAMK2D) [%] | %Inh (CAMK2G) [%] | %Inh (CAMK4) [%]
O=C(Nc1cccc(-c2nn3ncccc3c2-c2ccnc(Nc3cccc(C(F)(F)F)c3)n2)c1)c1c(F)cccc1F [GSK299495] | 95.9 | 0 | 0 | 23 | 72 | 69 | 71 | 0 | 0 | 66 | 80 | 30 | 21 | 9 | 32 | 100 | 100 | 19 | 11 | 0
Cc1ccc(C(=O)NCC(N)=O)cc1-n1c(C)cc(OCc2ccc(F)cc2F)c(Br)c1=O | 14 | 2 | 0 | 0 | 24 | 0 | 23 | 11 | 39 | 0 | 0 | 10 | 36 | 0 | 44 | 9 | 1 | 0 | 0 | 26
Cc1cccc(Cn2ccn3c(=O)cc(N4CCOCC4)nc23)c1 [GSK2297542] | 57 | 0 | 0 | 0 | 27 | 4 | 22 | 0 | 6 | 0 | 34 | 19 | 70 | 9 | 71 | 0 | 0 | 9 | 28 | 20
[2H]C([2H])(c1cccc(C(F)(F)F)c1C)n1ccn2c(=O)nc(N3CCOCC3)cc12 [GSK2336394] | 25 | 1 | 0 | 0 | 9 | 44 | 18 | 7 | 0 | 0 | 52 | 26 | 0 | 0 | 0 | 0 | 0 | 7 | 3 | 16
COc1ccc(S(=O)(=O)NC2CCN(c3cc(C)nc(Nc4cccc(C#N)c4)n3)CC2)cc1.O=C(O)C(F)(F)F [GSK1653539] | 25 | 0 | 0 | 0 | 3 | 0 | 0 | 0 | 0 | 0 | 0 | 1 | 17 | 0 | 0 | 0 | 0 | 6 | 11 | 0
CN1c2ccc(CNc3ccc(F)cc3)cc2-c2c(cnn2C)S1(=O)=O | 0 | 0 | 0 | 0 | 0 | 36 | 0 | 0 | 0 | 0 | 0 | 0 | 50 | 0 | 63 | 0 | 1 | 4 | 0 | 0
CNc1ncnc2[nH]ncc12 [SKF-18355] | 0 | 6 | 0 | 35 | 0 | 11 | 0 | 0 | 0 | 0 | 20 | 0 | 0 | 0 | 0 | 0 | 0 | 0 | 0 | 0
Cc1nnc(-c2ccc(C)c(-c3ccc(C(=O)Nc4ccc(NS(C)(=O)=O)cc4)cc3)c2)o1 [GW702865] | 14 | 0 | 0 | 9 | 16 | 0 | 3 | 9 | 0 | 40 | 35 | 10 | 2 | 0 | 4 | 0 | 1 | 0 | 0 | 0
COc1ccc(Nc2nccc(N3CCC(NC(=O)Nc4cccc(C(C)=O)c4)C3)n2)cc1 (stereo not shown) [GSK1379731] | 35 | 0 | 0 | 0 | 0 | 0 | 7 | 0 | 0 | 0 | 0 | 13 | 40 | 0 | 37 | 0 | 0 | 1 | 11 | 0
Cl.Oc1cccc(Nc2ccnc3cc(-c4ccncc4)ccc23)c1 [GW494601] | 99.1 | 84 | 99.9 | 30 | 28 | 76 | 90 | 14 | 4 | 46 | 81 | 5 | 5 | 0 | 35 | 0 | 0 | 6 | 29 | 0
Cc1cccc(-c2nc(-c3ccc(S(C)(=O)=O)cc3)sc2-c2ccncc2)c1 | 0 | 0 | 0 | 0 | 0 | 15 | 0 | 40 | 27 | 0 | 25 | 0 | 15 | 9 | 5 | 0 | 0 | 4 | 5 | 0
Fc1ccc(-c2ncn(CCCN3CCOCC3)c2-c2cccnc2)cc1 [SB-211743] | 16 | 0 | 0 | 16 | 0 | 2 | 0 | 0 | 4 | 0 | 4 | 0 | 0 | 0 | 0 | 0 | 0 | 0 | 0 | 14
O=C(NCCNc1ccnc(Nc2ccc(F)cc2)n1)c1cc2ccccc2s1 [GSK1379874] | 23 | 0 | 0 | 15 | 1 | 0 | 29 | 0 | 0 | 0 | 49 | 0 | 1 | 0 | 1 | 0 | 0 | 7 | 18 | 0
N#Cc1c(N2CCOCC2)sc(-c2ccn[nH]2)c1-c1ccc(Cl)cc1 | 0 | 21 | 0 | 17 | 14 | 0 | 8 | 0 | 18 | 8 | 13 | 12 | 19 | 72 | 24 | 0 | 0 | 47 | 0 | 4
COc1cc2ncn(-c3cc(OCc4sccc4Cl)c(C(N)=O)s3)c2cc1OC [GSK448459] | 32 | 0 | 0 | 14 | 0 | 0 | 11 | 37 | 45 | 0 | 55 | 25 | 0 | 0 | 4 | 0 | 0 | 2 | 12 | 0
COc1ccc(Nc2nccc(N3CCC(NC(=O)Nc4cc(C)ccc4C)C3)n2)cc1 (stereo not shown) [GSK1379741] | 0 | 0 | 0 | 0 | 0 | 0 | 5 | 0 | 0 | 0 | 33 | 13 | 0 | 0 | 0 | 0 | 0 | 0 | 0 | 0
NS(=O)(=O)c1cccc(-c2ccc3nccc(-c4cccc(S(N)(=O)=O)c4)c3c2)c1 [GW867253] | 0 | 0 | 3 | 33 | 0 | 0 | 0 | 0 | 5 | 0 | 17 | 0 | 0 | 0 | 0 | 0 | 0 | 0 | 0 | 0
CN(C1=C(c2ccccc2)C(=O)NC1=O)c1ccccc1 [SB-334860] | 0 | 0 | 0 | 0 | 13 | 0 | 2 | 0 | 0 | 0 | 0 | 34 | 3 | 0 | 6 | 7 | 11 | 1 | 3 | 0
COc1cc2c(cc1OCCN1CCN(C)CC1)ncc1c3ccc(C#N)cc3[nH]c21 | 4 | 0 | 0 | 0 | 0 | 0 | 23 | 4 | 0 | 0 | 100 | 19 | 44 | 16 | 0 | 93.5 | 70 | 92.6 | 86 | 0
c1ccc(-c2cc(-c3c[nH]nc3-c3ccccn3)ccn2)cc1 [GW576604] | 37 | 1 | 0 | 4 | 3 | 0 | 0 | 0 | 0 | 0 | 34 | 10 | 14 | 0 | 14 | 0 | 0 | 10 | 30 | 0
